Results published in PubChem BioAssay (NCATS).
Values joined by “and” are separate entries in the source; they are usually repeats but may differ in a detail not shown here. Identical values can stand only once. Unmarked numbers belong to inactive results. Inconclusive results are not listed. Active and inactive are the calls of the source. Unless noted, the call rests on the fitted dose curve; in most records, active means well fitted curve in either direction with a large enough effect (not every such curve was filed as active); inconclusive means small, poorly fitted or top-dose-only effect, or another doubt; inactive means flat fitted curve, though single readings scatter.

How the values were obtained:
[1] = AP1 Signaling Pathway (AID 357); conditions: ME-180 AP-1-bla reporter, EGF-induced, beta-lactamase ratio, 5 h; at 7.69 µM (top of the series) unless noted;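 further: ME-180 reporter cells stimulated with EGF at its EC50 level; on the % scale 0 is the no-effect control and ±100 the full control effect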
How it was run: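 Read-out was the 460nm/530nm emission ratio (excitation 405nm) after CCF4 loading for 2.5 hours at room temperature. Cells carried an AP-1-driven beta-lactamase reporter, were stimulated with EC50 EGF plus compound for 5 hours, and AC50 values came from titrations.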

[2] = target: Cytochrome P450 1A2 (Homo sapiens) (UniProt P05177); assay: p450-cyp1a2 (AID 410; calls by dose curve; further: potency means the concentration at half of the fitted maximal effect;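 on activity change, negative = inhibition: -100% = full effect of reference inhibitor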); conditions: recombinant CYP1A2, luciferin-ME demethylation, luminescence; series mostly up to 11.4 µM
How it was run: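 Luminescent demethylation readout: Luciferin-ME (100uM, equal to Km) turned over by 20nM CYP1A2 for 60 min at room temperature after NADPH regeneration addition, following 10 min compound preincubation. Normalization used 57 uM furafylline as full inhibition.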

[3] = NFAT Signaling Pathway (AID 444); conditions: Jurkat NFAT-bla M1, carbachol, beta-lactamase ratio, 5 h; at 7.69 µM (top of the series) unless noted;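 further: carbachol stimulus at about its EC50 of 1 µM final; on the % scale 0 is the no-effect control and ±100 the full control effect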
How it was run: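 Jurkat cells carrying an NFAT-driven β-lactamase reporter and co-transfected muscarinic M1 receptor were treated with compound plus carbachol (1 uM final, an EC50 level) for 5 h at 37 °C. CCF4 loading followed for 1 h at RT; 460/530 nm ratio gave %activity.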

[4] = Stat Signaling Pathway (AID 446); conditions: ME-180 (cervical carcinoma) SIE beta-lactamase reporter, IL-6 stimulated, 5 h; at 7.69 µM (top of the series) unless noted;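 further: ME-180 cervical cancer cells given 40 pM IL-6 alongside compound; SIE-controlled beta-lactamase reporter measured as 460/530 nm FRET emission ratio; on the % scale 0 is the no-effect control and ±100 the full control effect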
How it was run: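 Normalization used AC90 stimulation (300 pM IL-6) and AC90 inhibition (125 nM pan-JAK inhibitor at 40 pM IL-6). The underlying signal is SIE-driven beta-lactamase in ME-180 cells after 5 h IL-6 exposure with compound.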

[5] = target: Glucocorticoid receptor (Homo sapiens) (UniProt P04150); assay: GR-GFP Redistribution (AID 450;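 active means compounds whose dose series gives a full or clear partial fitted curve of increased nuclear translocation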; further: potency means the concentration at half of the fitted maximal effect); conditions: U2OS GR-GFP nuclear translocation, laser cytometry, 2 h
[6] = target: Glucocorticoid receptor (Homo sapiens) (UniProt P04150); assay: GR-EFC Redistribution (AID 451; calls by dose curve; further: potency means the concentration at half of the fitted maximal effect); conditions: CHO-K1 GR-EFC translocation, beta-gal luminescence, 2 h
How it was run: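 CHO-K1 cells stably expressing nuclear-localized β-gal enzyme acceptor and GR fused C-terminally to the enzyme donor fragment; ligand-driven nuclear translocation restores β-gal by complementation. Compounds titrated up to 46 uM final, 2 h at 37 °C; luminescence read.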

[7] = target: Mitogen-activated protein kinase 10 (Mus musculus) (UniProt Q61831); assay: JNK3 AlphaScreen Assay (AID 530); conditions: JNK3 lysate, c-Jun phosphorylation; series mostly up to 11.4 µM;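 further: kinase came from lysate of stimulated human HepG2 cells; signal reports phosphorylation of biotinylated GST-cJun 1-79 at Ser73 with 10 µM ATP; on the % scale 0 is the no-effect control and ±100 the full control effect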
How it was run: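 Phosphorylation of biotinylated GST-cJun(1-79) at Ser73 is measured by AlphaScreen proximity luminescence. Enzyme is JNK3 in HepG2 lysates activated with interleukin-1beta and tumor necrosis factor alpha; ATP is 10 uM final.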

[8] = target: 3',5'-cyclic-AMP phosphodiesterase 4B (Homo sapiens) (UniProt Q07343); assay: qHTS Assay for Inhibitors of PDE-IV (AID 607; active means well fitted activation curve with a large enough effect in the main read-out, with a control signal flat, not every such curve was filed as active; further: % of control where 0% means no effect); conditions: HEK293 ACTOne CNG channel cells, membrane potential fluorescence; series mostly up to 22.9 µM
How it was run: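 HEK293 ACTOne cells with CNG channel (1000/well), endogenous PDE4; membrane potential dye, compounds up to 22.9 uM final. Fluorescence Ex 535/Em 590; RO 20-1724 (100 uM final) as reference.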

[9] = target: Cytochrome P450 2C19 (Homo sapiens) (UniProt P33261); assay: qHTS Assay for Inhibitors and Substrates of Cytochrome P450 2C19 (AID 899; active means well fitted curve in the direction sought with a large enough effect; an effect the other way counts as inactive or inconclusive; further: nearly all actives have a fitted effect of over 60% in size; further: potency means the concentration at half of the fitted maximal effect); conditions: recombinant CYP2C19, luciferin-H EGE luminescence; series mostly up to 11.4 µM
How it was run: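 In 50mM KPO4, the reaction held 5nM enzyme and KM-level (10uM) Luciferin-H EGE; it ran 60 min at 37C after NADPH regeneration and a 10 min compound preincubation. Luminescence values were scaled to 57uM ketoconazole as complete inhibition.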

[10] = target: Guanine nucleotide-binding protein G(i) subunit alpha-1 (Homo sapiens) (UniProt P63096); assay: qHTS Assay for Inhibitors of RGS12 GoLoco Motif Activity (Green Fluorophore) (AID 879; active means well fitted curve in the direction sought with a large enough effect; an effect the other way counts as inactive or inconclusive;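 further: 0% = labeled peptide with Gαi1 and full inhibition = labeled peptide alone without protein; negative values mean loss of peptide binding seen as reduced polarization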); conditions: Galphai1/FITC-RGS12 GoLoco peptide, fluorescence polarization; series mostly up to 57.1 µM
How it was run: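 A drop in FITC polarization marked displacement of the FITC-tagged RGS12 GoLoco peptide (10 nM) from Gαi1 (50 nM). Compounds were incubated 10 min at room temperature in Tris pH 7.5 buffer containing 150 mM NaCl, 0.1 mM GDP and 0.05% NP40; unlabeled peptide titration served as control.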

[11] = target: Pyruvate kinase (Leishmania mexicana) (UniProt Q27686); assay: qHTS Validation Assay for Inhibitors of Leishmania Mexicana Pyruvate Kinase (AID 945; active means well fitted curve in the direction sought with a large enough effect; an effect the other way counts as inactive or inconclusive;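 further: 0% = DMSO only neutral control wells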); conditions: purified L. mexicana pyruvate kinase, enzyme activity, E451W mutant enzyme; series mostly up to 57.5 µM
How it was run: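 Compounds are tested as eight-point concentration series. Reactions contain 0.2 nM LmPYK E451W, 0.5 mM PEP, 0.1 mM ADP, 7 mM MgCl2 and 50 mM KCl at pH 7.2, run 1 h at room temperature, then read by PKLight luminescence.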

[12] = target: Pyruvate kinase PKM (Homo sapiens) (UniProt P14618); assay: qHTS Assay for Activators of Human Muscle Pyruvate Kinase (AID 954; active means well fitted curve in the direction sought with a large enough effect, not every such curve was filed as active;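 further: 0% = uninhibited enzyme and -100% = no enzyme or full thiadiazolimine inhibition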); conditions: purified human muscle pyruvate kinase, luciferase-coupled luminescence, 1 h; series mostly up to 57.5 µM
How it was run: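 Compound pinned into substrate mix (0.5 mM PEP, 0.1 mM ADP), then 0.1 nM PKM2 added; 1 h, RT. Stop/detection luciferase reagent added, luminescence read. Normalized to no-inhibition and no-enzyme or reference-inhibitor controls.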

[13] = target: Alpha-galactosidase A (Homo sapiens) (UniProt P06280); assay: Counterscreen for Glucocerebrosidase Inhibitors: qHTS Assay for Human alpha-Galactosidase at pH 4.5 (AID 992; active means well fitted curve in the direction sought with a large enough effect; an effect the other way counts as inactive or inconclusive; further: 0% is about no effect); conditions: purified enzyme, fluorogenic substrate; series mostly up to 76.9 µM
How it was run: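 Steps: enzyme (2 nM final), then compound across 0.7 nM to 77 uM, then 80 uM fluorogenic galactopyranoside substrate; incubate 20 min at room temperature; quench at pH 10; measure fluorescence at 365/440 nm.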

[14] = target: alpha-glucosidase (Oryza sativa, rice) (UniProt Q653V4); assay: Counterscreen for Glucocerebrosidase Inhibitors: qHTS Assay for Rice alpha-Glucosidase at pH 5.0 (AID 997; active means well fitted curve in the direction sought with a large enough effect; an effect the other way counts as inactive or inconclusive;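 further: 0% = full activity with enzyme and -100% = basal without enzyme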); conditions: rice alpha-glucosidase enzyme activity; series mostly up to 76.9 µM
How it was run: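 Endpoint fluorogenic assay at pH 5.0: compounds (0.7 nM to 77 uM) titrated against 4 nM rice enzyme and 400 uM 4-MU-alpha-glucoside for 20 min at room temperature; NaOH/glycine stop, read ex 365/em 440 nm, Hill-fitted AC50.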

[15] = target: Cytochrome P450 2D6 (Homo sapiens) (UniProt P10635); assay: qHTS Assay for Inhibitors and Substrates of Cytochrome P450 2D6 (AID 891; active means well fitted curve in the direction sought with a large enough effect; an effect the other way counts as inactive or inconclusive;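 further: luciferin methyl ether substrate demethylated by CYP2D6 with NADPH regeneration; on the % scale 0 is the no-effect control and ±100 the full control effect; nearly all actives have a fitted effect of over 60% in size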); conditions: recombinant CYP2D6, luciferin-ME EGE luminescence; series mostly up to 11.4 µM
How it was run: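 Luminescent read-out of luciferin formed by 5 nM human CYP2D6 demethylating 30 uM Luciferin-ME EGE (Km level) over 60 min at room temperature after NADPH regeneration addition. Data normalized to full inhibition by 1.43 uM quinidine.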

[16] = target: Cytochrome P450 3A4 (Homo sapiens) (UniProt P08684); assay: qHTS Assay for Activators of Cytochrome P450 3A4 (AID 885; active means well fitted curve in the direction sought with a large enough effect; an effect the other way counts as inactive or inconclusive; further: nearly all actives have a fitted effect of over 65% in size); conditions: recombinant CYP3A4, Luciferin-PPXE luminescence, 60 min; series mostly up to 11.4 µM
How it was run: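 Human CYP3A4 dealkylates Luciferin-PPXE to luciferin, which luciferase detection converts to light. Substrate was at its KM (25uM), buffer 200mM KPO4, reaction 60 min at RT.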

Cytochrome P450 2C19 (Homo sapiens), sequence (P33261 whole entry, looked up): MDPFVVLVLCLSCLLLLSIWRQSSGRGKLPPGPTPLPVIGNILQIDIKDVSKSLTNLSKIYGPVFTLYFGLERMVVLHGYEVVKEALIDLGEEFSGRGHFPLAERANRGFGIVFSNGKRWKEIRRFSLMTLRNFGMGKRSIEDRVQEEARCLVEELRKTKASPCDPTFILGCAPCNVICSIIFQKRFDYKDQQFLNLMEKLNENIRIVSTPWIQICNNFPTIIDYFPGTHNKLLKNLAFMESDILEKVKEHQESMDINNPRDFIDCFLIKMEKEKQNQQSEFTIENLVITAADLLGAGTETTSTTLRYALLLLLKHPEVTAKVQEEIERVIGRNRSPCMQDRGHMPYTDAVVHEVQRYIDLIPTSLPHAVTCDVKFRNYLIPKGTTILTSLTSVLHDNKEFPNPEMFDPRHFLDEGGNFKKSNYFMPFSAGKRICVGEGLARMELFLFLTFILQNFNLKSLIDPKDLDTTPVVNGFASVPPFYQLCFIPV
3',5'-cyclic-AMP phosphodiesterase 4B (Homo sapiens), sequence (Q07343 whole entry, looked up): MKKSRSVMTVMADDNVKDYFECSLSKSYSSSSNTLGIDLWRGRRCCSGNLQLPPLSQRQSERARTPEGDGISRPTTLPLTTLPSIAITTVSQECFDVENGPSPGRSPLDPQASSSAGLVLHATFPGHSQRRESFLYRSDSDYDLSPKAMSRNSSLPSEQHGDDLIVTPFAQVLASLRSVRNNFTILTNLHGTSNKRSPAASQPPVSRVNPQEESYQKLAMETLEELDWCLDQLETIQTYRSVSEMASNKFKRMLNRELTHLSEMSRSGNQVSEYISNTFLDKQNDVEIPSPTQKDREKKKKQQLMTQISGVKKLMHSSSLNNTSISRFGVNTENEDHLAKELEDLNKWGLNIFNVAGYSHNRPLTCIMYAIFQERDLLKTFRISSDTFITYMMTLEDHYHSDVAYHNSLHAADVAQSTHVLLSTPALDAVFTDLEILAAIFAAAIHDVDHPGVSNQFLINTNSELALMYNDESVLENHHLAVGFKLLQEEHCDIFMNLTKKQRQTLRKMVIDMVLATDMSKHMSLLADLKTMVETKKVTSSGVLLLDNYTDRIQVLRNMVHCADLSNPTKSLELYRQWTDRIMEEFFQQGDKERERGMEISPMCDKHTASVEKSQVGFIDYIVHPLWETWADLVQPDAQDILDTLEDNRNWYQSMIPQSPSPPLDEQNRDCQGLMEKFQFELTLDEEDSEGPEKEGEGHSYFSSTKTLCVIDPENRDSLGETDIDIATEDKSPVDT
Cytochrome P450 1A2 (Homo sapiens), sequence (P05177 whole entry, looked up): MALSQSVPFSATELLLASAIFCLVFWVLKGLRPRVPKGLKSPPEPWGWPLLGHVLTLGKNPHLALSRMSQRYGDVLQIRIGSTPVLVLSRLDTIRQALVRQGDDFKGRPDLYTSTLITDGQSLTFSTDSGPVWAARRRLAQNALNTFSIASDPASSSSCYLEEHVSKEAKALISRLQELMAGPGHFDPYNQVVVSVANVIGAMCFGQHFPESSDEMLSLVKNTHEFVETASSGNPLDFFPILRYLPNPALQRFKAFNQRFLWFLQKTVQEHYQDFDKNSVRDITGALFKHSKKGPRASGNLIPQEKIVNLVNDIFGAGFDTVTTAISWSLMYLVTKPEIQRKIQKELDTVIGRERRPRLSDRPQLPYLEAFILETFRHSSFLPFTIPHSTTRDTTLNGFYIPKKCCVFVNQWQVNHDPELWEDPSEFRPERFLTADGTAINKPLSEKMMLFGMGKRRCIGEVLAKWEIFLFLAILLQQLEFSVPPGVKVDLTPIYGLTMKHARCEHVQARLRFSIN
Cytochrome P450 2D6 (Homo sapiens), sequence (P10635 whole entry, looked up): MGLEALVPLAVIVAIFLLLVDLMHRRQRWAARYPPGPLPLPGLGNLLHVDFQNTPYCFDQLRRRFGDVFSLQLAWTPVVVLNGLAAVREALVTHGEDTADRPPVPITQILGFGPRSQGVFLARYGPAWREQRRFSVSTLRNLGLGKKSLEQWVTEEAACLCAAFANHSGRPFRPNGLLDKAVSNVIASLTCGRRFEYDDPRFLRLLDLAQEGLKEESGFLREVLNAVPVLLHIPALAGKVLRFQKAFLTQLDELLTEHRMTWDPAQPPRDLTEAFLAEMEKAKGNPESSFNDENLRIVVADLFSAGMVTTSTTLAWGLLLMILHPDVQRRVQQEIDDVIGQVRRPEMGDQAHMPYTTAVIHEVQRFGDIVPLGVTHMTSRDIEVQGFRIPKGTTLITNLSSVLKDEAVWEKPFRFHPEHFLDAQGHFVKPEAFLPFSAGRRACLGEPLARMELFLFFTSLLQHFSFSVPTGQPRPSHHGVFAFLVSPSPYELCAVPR
Glucocorticoid receptor (Homo sapiens), sequence (P04150 whole entry, looked up, the tested form may be a part): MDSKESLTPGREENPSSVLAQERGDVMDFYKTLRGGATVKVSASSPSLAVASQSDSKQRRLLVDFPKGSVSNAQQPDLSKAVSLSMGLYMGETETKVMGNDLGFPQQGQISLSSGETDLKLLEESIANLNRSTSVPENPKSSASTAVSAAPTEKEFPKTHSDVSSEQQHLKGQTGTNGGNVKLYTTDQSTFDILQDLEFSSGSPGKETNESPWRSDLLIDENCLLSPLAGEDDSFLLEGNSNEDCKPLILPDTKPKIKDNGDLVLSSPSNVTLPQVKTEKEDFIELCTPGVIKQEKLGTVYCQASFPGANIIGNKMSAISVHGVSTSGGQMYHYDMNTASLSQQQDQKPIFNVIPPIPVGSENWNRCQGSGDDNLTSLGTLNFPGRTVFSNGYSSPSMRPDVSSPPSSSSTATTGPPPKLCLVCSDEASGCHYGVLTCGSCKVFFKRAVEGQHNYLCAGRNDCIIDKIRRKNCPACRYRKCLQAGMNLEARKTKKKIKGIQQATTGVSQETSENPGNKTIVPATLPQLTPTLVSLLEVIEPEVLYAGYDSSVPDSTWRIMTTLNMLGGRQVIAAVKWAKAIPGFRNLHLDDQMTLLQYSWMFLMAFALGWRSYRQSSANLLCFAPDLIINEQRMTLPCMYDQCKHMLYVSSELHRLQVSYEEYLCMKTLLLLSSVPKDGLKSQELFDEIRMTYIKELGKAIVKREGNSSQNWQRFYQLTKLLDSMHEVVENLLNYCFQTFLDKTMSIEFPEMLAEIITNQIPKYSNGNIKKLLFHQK
Cytochrome P450 3A4 (Homo sapiens), sequence (P08684 whole entry, looked up): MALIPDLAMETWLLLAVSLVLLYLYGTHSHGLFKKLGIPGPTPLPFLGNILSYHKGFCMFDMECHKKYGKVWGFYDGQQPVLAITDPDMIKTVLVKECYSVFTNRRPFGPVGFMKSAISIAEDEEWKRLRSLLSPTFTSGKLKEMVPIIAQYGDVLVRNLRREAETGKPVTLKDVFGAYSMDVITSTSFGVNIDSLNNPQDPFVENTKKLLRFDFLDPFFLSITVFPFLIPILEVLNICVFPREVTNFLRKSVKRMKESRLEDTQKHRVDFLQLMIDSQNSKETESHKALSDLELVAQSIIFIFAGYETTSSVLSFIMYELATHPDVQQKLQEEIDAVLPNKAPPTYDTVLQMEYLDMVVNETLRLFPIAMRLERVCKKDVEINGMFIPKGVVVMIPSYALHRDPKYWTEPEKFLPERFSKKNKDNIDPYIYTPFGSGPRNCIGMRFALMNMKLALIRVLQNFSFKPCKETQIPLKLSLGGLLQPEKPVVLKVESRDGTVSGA
Pyruvate kinase (Leishmania mexicana), sequence (Q27686 2-499 E452W): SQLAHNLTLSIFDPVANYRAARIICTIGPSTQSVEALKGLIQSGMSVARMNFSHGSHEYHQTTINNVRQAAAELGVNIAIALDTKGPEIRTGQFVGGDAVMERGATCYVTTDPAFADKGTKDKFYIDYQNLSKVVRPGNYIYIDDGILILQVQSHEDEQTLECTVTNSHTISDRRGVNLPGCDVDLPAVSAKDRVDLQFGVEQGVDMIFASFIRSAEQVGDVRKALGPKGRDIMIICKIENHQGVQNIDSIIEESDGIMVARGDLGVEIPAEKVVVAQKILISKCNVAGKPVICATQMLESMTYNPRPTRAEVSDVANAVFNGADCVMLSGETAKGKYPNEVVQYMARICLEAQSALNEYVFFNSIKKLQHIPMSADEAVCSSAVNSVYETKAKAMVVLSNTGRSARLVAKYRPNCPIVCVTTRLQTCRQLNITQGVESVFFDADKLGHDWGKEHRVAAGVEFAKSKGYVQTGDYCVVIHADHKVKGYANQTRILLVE
Alpha-galactosidase A (Homo sapiens), sequence (P06280 whole entry, looked up): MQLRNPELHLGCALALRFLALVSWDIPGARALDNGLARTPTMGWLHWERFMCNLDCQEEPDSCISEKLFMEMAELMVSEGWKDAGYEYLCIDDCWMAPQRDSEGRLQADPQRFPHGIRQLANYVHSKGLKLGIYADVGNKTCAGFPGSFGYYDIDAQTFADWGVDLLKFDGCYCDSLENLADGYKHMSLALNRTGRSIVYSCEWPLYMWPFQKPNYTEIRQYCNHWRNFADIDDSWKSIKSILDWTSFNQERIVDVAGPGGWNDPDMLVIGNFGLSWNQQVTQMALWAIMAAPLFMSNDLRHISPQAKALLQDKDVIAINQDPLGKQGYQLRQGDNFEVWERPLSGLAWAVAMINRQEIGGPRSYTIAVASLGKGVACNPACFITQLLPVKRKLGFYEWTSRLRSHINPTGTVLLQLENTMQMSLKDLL
Pyruvate kinase PKM (Homo sapiens), sequence (P14618 whole entry, looked up): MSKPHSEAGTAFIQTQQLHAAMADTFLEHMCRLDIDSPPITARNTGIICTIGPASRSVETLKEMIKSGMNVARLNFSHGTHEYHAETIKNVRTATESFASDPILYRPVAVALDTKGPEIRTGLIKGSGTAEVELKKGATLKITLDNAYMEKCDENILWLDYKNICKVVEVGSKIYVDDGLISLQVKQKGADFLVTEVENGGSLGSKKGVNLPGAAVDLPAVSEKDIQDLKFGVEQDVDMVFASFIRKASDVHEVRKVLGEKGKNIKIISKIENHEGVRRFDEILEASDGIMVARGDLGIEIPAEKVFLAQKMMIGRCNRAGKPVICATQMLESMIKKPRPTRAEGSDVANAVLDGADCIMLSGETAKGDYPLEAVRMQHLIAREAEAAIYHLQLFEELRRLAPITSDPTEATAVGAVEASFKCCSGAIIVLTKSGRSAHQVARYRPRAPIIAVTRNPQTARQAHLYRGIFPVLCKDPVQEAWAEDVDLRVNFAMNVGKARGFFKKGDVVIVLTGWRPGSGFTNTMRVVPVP

SMILES | activity change, negative = inhibition [1] | Potency [2] | activity change, negative = inhibition [3] | activity, negative = inhibition [4] | Potency [5] | Potency [6] | Potency [7] | Potency [8] | Potency [9] | outcome [10] | outcome [11] | outcome [12] | outcome [13] | Potency [14] | Potency [15] | activity change, negative = inhibition [2] | Potency [16]
CC[N+](C)(CC)CCN1C(=O)c2ccccc2S1(=O)=O | 7.73% | inactive | 6.78% | -3.07% | > 46 µM | > 9.22 µM | inactive | inactive | inactive | – | – | – | – | – | – | – | –
CNc1ncnc2c1ncn2[C@@H]1O[C@@H](CO)[C@H](O)[C@@H]1O | -19.9% [at 38 µM] | inactive | 0.83% [at 38 µM] | -6.86% [at 38 µM] | > 46 µM | > 46 µM | inactive | inactive | – | inactive | inactive | inactive | inactive | inactive | – | – | –
C[N@+]1(CCC(=O)c2ccccc2)CC[C@H]2CC[C@H](C2)C1 | 2.46% | inactive | 3.4% | 1.34% | > 46 µM | > 9.22 µM | inactive | inactive | inactive | – | – | – | – | – | – | – | –
CC[C@H](C)C(=O)O[C@@H]1CCC=C2C=C[C@H](C)[C@@H](CC[C@H]3C[C@@H](O)CC(=O)O3)[C@H]21 | -28.7% [at 38 µM] | inactive | 6.96% [at 38 µM] | 10.1% [at 38 µM] | > 46 µM | > 46 µM | inactive | inactive | inactive | – | – | – | – | – | inactive | – | –
N[C@@H](C(=O)O)[C@@H]1C[C@H]1C(=O)O | -6.47% [at 38 µM] | inactive | 4.34% [at 38 µM] | 16.9% [at 38 µM] | > 46 µM | > 46 µM | inactive | inactive | inactive | – | – | – | – | – | inactive | – | –
C[C@]1(c2ccccc2)O[C@@H]2C[C@@H]3[C@@H]4CCC5=CC(=O)C=C[C@@]5(C)[C@]4(F)[C@H](O)C[C@]3(C)[C@@]2(C(=O)CO)O1 | 7.91% | – | -6.34% | -4.73% | < 2.95e-05 µM (active) | 0.00231 µM (active) | inactive | inactive | – | – | – | – | – | – | – | -16.4% [at 2.29 µM] | inactive
Cc1sc2ccccc2[n+]1CCC(=O)O | 3.36% | inactive | 16.6% | 8% | > 46 µM | > 9.22 µM | inactive | inactive | – | – | – | – | – | – | inactive | – | –
O=C(O)c1ccc(/C=N\N=C2c3ccccc3-c3ccccc32)cc1 | -12.4% | 0.126 µM (active) | -25.2% | -6.87% | > 46 µM | > 9.22 µM | inactive | inactive | – | – | – | – | – | – | inactive | – | –
O=c1[nH]c2[nH]c(=S)[nH]c(=S)c2[nH]1 | -13.3% | 3.98 µM (active) | -1.66% | 15.5% | > 46 µM | > 9.22 µM | inactive | inactive | 0.631 µM (active) | – | – | – | – | – | – | – | –
CCCCC[C@@H](O)[C@@H]1C(=O)O[C@@H](C)[C@@H](O)\C=C/C=C\C=C/C=C\C=C(\C)[C@H](O)C[C@H](O)C[C@H](O)C[C@H](O)C[C@H](O)C[C@H](O)C[C@@H]1O | -1.52% | – | -11.4% | 11% | > 46 µM | > 9.22 µM | inactive | inactive | 3.98 µM (active) | – | – | – | – | – | inactive | 3.3% [at 2.29 µM] | –
O=C(O)CCC/C=C\C[C@H]1[C@@H](/C=C\[C@@H](O)C2Cc3ccccc3C2)[C@H](F)C[C@H]1O | -14.7% [at 38 µM] | inactive | 14.3% [at 38 µM] | 9.41% [at 38 µM] | > 46 µM | > 46 µM | inactive | inactive | inactive | – | – | – | – | – | inactive | – | –
CN(Cc1cc(C(C)(C)C)cc(Br)c1O)Cc1cc(C(C)(C)C)cc(Br)c1O | -2.5% | 3.16 µM (active) | 11.8% | 7.17% | > 46 µM | > 9.22 µM | inactive | inactive | 3.16 µM (active) | – | – | – | – | – | – | – | –
N#CCCn1c(=O)c(CCc2ccccc2)nc2cnc(Oc3ccccc3)nc21 | -21% | 12.6 µM (active) | -2.26% | -14.5% | > 9.22 µM | > 46 µM | inactive | inactive | – | – | – | – | – | – | – | – | inactive
O=c1[nH]c(SCc2c(Cl)c(Cl)c(Cl)c(Cl)c2Cl)nc(=S)[nH]1 | 6.9% | 1 µM (active) | 13.5% | -6.17% | > 46 µM | > 9.22 µM | inactive | inactive | – | – | – | – | – | – | – | – | –
CC[C@@H]1CN2CCc3cc(OC)c(OC)cc3[C@H]2C[C@@H]1C[C@H]1NCCc2cc(OC)c(OC)cc21 | -115% [at 17.2 µM] (active) | inactive | -120% [at 17.2 µM] (active) | -94.8% [at 17.2 µM] (active) | > 20.6 µM and > 46 µM | > 20.6 µM and > 46 µM | – | – | – | – | – | – | – | – | inactive | – | –
